In publication PMC7862700, “An all-to-all approach to the identification of sequence-specific readers for epigenetic DNA modifications on cytosine” one finds binding signal data, which are given here for two sequences.

Test in all cases: DAPPL (digital affinity profiling via proximity ligation, sequencing); 10 mM Tris-HCl pH 7.5, 50 mM NaCl, 1 mM DTT, 4% glycerol, room temperature, 30 min; GST-TFs on glutathione beads, 16-mer random dsDNA library, 0.1% formaldehyde crosslink after washing; high values mean tight binding
What all share (conditions): protein: recombinant; tags: N-terminal GST; dsDNA, one strand shown

The target of one test is T1, FLI1 (Homo sapiens, UniProt Q01543 1-452).
T1 sequence: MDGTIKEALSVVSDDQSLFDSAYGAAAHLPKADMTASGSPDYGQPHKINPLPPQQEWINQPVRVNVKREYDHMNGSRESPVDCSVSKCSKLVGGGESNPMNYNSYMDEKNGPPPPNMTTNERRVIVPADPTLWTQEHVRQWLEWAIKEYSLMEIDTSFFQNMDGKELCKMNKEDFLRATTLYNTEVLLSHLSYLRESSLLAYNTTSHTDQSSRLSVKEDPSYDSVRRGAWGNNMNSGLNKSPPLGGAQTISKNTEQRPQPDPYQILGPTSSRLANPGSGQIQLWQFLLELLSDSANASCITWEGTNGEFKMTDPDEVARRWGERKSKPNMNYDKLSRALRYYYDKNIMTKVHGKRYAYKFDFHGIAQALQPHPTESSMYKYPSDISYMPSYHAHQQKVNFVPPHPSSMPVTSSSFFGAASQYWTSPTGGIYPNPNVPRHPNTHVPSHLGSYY
An outline of the steps: (§1)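 A tag-only sample was pooled with DNA-barcoded human transcription factors that had been expressed in yeast as GST fusions and captured on glutathione beads. The pools were incubated for 30 min at room temperature with 200 nmole of a random double-stranded 16-mer DNA library in Tris/NaCl/DTT/glycerol buffer, then washed, crosslinked with 0.1% formaldehyde, proximity-ligated (BsaI/T4 ligase, 1 h, 37 °C), PCR-amplified and sequenced on an Illumina NextSeq500. Binding signal is each hexamer's read frequency for a factor divided by its frequency for the tag-only sample.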

Another test addresses T2, GABPA (Homo sapiens, UniProt Q06546 1-454).
T2 sequence: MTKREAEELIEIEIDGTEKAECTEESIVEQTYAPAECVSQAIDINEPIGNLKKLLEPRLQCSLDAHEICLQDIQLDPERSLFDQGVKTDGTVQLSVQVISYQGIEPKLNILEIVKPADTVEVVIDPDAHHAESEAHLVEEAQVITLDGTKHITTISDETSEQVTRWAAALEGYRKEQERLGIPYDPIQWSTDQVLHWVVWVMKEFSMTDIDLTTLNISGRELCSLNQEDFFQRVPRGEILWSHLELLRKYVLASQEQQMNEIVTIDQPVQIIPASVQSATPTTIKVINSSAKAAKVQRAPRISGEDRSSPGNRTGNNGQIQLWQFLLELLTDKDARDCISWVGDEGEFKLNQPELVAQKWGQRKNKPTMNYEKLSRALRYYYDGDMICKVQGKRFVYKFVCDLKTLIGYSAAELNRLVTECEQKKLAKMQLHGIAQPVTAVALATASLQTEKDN
The method in brief:
as §1

The next test addresses ELF1 (Homo sapiens, UniProt P32519 1-619). An outline of the steps: as §1
The target in a further test is T3, EHF (Homo sapiens, UniProt Q9NZC4 1-300).
T3 sequence: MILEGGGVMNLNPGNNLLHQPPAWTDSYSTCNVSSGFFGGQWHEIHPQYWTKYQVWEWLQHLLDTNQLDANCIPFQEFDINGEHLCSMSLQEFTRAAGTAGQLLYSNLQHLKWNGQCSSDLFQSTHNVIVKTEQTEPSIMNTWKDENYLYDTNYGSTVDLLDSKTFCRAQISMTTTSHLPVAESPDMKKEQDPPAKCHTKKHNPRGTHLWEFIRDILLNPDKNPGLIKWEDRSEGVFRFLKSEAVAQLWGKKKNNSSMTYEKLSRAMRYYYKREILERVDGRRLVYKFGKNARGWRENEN
The method in brief:
as §1

The next test addresses SPIB (Homo sapiens, UniProt Q01892 1-262). An outline of the steps:
as §1

A further test addresses ETV5 (Homo sapiens, UniProt P41161 1-510). An outline of the steps:
as §1

Another test addresses T4, SPIC (Homo sapiens, UniProt Q8N5J4 1-248).
T4 sequence: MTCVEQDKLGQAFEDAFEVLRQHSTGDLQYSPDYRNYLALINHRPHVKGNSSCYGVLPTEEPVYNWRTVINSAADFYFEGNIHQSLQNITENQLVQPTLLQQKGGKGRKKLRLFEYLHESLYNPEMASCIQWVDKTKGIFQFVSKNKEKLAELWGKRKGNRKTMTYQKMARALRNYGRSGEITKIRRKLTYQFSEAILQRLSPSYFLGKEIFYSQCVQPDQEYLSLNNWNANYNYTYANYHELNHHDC
The method in brief:
as §1

Another test addresses ELF4 (Homo sapiens, UniProt Q99607 1-663). The method in brief: as §1
In the next test the target is T5, ERF (Homo sapiens, UniProt P50548 1-548).
T5 sequence: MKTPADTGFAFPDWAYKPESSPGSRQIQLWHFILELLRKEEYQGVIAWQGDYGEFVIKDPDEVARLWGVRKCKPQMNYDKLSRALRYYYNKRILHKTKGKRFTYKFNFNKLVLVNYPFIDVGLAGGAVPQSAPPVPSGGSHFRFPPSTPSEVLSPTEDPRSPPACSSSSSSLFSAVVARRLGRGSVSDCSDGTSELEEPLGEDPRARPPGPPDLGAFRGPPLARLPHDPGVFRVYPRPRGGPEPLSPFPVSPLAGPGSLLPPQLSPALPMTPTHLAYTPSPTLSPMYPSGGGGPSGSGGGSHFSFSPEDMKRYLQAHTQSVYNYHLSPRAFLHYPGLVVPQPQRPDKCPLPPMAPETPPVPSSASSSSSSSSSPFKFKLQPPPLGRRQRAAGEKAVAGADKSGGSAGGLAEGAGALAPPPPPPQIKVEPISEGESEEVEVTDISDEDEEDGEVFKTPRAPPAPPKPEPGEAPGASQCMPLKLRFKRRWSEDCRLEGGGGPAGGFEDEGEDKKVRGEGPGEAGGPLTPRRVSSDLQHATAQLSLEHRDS
An outline of the steps: as §1

Another test addresses T6, ETS2 (Homo sapiens, UniProt P15036 1-469).
T6 sequence: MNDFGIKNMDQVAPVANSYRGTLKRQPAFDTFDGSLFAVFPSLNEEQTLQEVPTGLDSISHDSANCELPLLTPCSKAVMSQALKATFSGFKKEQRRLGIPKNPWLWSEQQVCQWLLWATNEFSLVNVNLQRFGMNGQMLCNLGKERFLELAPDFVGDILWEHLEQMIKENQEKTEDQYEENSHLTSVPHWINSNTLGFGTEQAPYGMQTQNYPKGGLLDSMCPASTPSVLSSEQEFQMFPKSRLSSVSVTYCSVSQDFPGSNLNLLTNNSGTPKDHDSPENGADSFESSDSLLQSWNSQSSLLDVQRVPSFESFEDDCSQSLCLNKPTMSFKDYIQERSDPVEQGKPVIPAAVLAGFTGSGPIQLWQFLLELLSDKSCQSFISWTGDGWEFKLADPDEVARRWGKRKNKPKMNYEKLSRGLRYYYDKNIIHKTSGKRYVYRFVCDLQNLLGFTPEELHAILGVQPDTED
An outline of the steps:
as §1

Another test has as its target T7, SPDEF (Homo sapiens, UniProt O95238 1-335).
T7 sequence: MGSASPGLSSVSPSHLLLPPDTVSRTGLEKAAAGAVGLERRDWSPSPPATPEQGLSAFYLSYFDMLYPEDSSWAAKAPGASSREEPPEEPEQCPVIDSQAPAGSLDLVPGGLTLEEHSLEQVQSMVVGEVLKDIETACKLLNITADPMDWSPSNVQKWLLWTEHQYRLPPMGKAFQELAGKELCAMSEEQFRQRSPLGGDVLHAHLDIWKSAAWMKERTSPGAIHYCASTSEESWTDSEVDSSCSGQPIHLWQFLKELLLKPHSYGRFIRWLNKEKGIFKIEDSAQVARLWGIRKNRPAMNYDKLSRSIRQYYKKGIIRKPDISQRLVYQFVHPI
The method in brief: as §1

In the next test the target is T8, ELF5 (Homo sapiens, UniProt Q9UKW6-2 1-255).
T8 sequence: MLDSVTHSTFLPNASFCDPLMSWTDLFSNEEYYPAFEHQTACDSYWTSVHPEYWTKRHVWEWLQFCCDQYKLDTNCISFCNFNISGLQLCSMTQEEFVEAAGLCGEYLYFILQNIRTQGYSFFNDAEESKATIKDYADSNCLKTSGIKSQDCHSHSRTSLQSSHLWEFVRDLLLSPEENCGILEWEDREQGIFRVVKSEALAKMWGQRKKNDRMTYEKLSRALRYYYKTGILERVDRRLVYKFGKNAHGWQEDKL
An outline of the steps: as §1

Another test has as its target ETV6 (Homo sapiens, UniProt P41212 1-452). The method in brief: as §1
The target of a further test is T9, ERG (Homo sapiens, UniProt P11308 1-479).
T9 sequence: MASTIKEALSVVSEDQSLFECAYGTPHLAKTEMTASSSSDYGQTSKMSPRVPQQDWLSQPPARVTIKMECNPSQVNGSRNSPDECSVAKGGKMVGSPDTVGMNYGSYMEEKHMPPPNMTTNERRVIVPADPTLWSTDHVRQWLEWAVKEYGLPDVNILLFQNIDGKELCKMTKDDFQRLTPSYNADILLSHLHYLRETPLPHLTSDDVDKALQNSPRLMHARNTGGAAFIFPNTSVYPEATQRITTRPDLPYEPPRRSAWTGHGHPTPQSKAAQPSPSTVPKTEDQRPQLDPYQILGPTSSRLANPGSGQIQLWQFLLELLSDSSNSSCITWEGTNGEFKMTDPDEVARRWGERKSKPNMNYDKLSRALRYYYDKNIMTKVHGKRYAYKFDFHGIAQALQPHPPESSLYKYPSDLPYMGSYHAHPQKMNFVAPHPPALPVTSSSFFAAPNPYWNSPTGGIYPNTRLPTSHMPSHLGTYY
The method in brief:
as §1

Another test addresses SPI1 (Homo sapiens, UniProt P17947 1-270). An outline of the steps: as §1
A further test concerns the target T10, FEV (Homo sapiens, UniProt Q99581 1-238).
T10 sequence: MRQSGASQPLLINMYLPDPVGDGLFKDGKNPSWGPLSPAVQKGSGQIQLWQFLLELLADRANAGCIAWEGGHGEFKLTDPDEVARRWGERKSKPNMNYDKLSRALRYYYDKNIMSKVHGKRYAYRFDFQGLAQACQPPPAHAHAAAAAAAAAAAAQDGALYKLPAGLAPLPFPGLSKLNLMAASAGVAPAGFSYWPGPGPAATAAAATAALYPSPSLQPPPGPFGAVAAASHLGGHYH
An outline of the steps: as §1

The target of a further test is ETV1 (Homo sapiens, UniProt P50549 1-477). The method in brief:
as §1

For a further test, the target named is T11, ETV3L (Homo sapiens, UniProt Q6ZN32 1-361).
T11 sequence: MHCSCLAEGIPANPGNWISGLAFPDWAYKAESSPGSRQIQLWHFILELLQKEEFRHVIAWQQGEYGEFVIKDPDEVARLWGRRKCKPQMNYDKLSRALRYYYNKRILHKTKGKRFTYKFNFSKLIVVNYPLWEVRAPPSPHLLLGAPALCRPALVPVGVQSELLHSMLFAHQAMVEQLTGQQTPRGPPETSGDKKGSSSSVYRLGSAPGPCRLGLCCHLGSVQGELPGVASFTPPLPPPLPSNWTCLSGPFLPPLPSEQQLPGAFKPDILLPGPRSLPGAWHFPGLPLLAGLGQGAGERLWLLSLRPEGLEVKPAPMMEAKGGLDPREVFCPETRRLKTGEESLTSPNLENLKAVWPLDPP
An outline of the steps: as §1

The next test addresses T12, ETV3 (Homo sapiens, UniProt P41162-2 1-143).
T12 sequence: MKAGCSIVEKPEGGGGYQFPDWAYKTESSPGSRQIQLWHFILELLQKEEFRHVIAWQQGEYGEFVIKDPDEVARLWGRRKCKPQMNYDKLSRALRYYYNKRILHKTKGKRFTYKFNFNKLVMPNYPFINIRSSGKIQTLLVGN
The method in brief:
as §1

Sequence of ETV5 (P41161 whole entry): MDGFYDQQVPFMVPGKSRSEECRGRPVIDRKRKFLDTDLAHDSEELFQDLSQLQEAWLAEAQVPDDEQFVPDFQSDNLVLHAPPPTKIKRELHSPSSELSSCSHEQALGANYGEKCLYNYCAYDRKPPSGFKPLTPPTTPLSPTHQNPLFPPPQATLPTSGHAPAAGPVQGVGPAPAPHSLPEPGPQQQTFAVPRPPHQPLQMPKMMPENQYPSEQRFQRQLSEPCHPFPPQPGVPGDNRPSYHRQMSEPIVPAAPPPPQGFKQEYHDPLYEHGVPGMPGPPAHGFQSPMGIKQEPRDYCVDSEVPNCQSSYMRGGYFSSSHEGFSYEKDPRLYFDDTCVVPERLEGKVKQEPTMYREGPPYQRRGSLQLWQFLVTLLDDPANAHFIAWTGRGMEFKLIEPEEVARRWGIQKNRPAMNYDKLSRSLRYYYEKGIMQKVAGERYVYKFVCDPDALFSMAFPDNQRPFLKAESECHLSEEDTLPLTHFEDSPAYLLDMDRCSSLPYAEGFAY
Sequence of ELF4 (Q99607 whole entry): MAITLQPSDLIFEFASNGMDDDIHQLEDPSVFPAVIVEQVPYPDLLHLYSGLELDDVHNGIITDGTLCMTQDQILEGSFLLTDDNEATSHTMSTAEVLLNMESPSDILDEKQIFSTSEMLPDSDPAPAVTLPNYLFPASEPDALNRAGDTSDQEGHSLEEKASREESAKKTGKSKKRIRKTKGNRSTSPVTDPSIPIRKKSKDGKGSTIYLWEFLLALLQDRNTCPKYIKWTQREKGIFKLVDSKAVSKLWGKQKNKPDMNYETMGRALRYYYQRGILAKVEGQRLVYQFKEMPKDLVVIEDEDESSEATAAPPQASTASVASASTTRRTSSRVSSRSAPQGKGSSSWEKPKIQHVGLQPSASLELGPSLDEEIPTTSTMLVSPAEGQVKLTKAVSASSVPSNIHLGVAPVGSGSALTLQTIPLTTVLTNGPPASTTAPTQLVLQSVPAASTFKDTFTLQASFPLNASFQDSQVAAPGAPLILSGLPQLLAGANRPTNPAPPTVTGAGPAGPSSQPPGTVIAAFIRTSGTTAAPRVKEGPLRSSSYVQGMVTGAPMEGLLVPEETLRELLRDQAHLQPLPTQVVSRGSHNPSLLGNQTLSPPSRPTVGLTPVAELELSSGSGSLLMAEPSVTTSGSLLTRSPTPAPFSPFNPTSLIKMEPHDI
Sequence of ETV6 (P41212 whole entry): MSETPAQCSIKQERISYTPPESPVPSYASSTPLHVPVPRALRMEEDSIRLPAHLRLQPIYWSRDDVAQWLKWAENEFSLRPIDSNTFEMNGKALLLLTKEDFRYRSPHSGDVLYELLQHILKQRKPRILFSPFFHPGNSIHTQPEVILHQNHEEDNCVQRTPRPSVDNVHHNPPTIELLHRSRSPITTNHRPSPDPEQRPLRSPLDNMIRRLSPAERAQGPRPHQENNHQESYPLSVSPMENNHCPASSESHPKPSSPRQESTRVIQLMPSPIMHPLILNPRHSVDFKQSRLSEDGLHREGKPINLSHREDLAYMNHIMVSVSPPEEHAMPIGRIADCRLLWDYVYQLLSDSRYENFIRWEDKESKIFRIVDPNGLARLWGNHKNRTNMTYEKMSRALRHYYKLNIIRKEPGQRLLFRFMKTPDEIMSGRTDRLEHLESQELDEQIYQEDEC
Sequence of SPIB (Q01892 whole entry): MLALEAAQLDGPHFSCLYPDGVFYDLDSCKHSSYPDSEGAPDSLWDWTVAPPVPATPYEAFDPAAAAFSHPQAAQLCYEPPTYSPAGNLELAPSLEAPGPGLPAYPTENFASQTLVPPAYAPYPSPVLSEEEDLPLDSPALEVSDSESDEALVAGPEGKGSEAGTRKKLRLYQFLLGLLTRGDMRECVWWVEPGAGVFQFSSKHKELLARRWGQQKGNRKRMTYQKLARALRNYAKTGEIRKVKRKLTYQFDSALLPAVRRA
Sequence of ELF1 (P32519 whole entry): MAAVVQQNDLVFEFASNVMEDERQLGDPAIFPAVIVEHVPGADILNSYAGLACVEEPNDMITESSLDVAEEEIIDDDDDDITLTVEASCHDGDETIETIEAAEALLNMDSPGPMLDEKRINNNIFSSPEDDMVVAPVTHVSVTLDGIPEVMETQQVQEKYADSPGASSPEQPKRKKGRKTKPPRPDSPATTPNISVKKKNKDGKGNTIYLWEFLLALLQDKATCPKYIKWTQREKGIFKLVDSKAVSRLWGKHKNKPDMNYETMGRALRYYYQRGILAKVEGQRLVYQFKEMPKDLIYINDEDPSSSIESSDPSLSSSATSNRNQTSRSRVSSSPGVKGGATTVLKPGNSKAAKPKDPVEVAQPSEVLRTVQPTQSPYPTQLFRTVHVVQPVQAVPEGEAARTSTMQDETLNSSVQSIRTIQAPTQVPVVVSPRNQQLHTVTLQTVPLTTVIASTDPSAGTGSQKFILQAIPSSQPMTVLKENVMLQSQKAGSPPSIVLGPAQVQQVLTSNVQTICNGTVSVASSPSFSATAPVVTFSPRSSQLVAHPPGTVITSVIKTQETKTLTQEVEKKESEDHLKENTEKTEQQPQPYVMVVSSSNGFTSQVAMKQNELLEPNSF
Sequence of ETV1 (P50549 whole entry): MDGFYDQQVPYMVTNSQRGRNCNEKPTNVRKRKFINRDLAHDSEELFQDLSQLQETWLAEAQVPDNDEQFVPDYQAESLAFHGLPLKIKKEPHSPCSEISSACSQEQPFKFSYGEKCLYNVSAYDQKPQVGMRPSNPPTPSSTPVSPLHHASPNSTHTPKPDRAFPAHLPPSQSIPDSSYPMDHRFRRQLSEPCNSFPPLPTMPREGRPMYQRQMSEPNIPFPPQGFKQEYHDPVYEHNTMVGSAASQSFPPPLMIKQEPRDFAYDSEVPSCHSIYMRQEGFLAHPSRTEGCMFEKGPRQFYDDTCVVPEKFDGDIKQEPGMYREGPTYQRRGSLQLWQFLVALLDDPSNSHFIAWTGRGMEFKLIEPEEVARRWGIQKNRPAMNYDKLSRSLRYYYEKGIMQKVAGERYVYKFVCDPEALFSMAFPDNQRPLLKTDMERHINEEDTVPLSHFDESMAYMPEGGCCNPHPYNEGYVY

Turning to ACATAG, the binding signal was 1.12 fold enrichment (6-mer frequency, TF over GST control) with FLI1; 1.03 fold enrichment (6-mer frequency, TF over GST control) with GABPA; 1.07 fold enrichment (6-mer frequency, TF over GST control) with ELF1; 1.07 fold enrichment (6-mer frequency, TF over GST control) in the test with EHF; 1.01 fold enrichment (6-mer frequency, TF over GST control) with SPIB; 1.08 fold enrichment (6-mer frequency, TF over GST control) in the test with ETV5. For the same sequence, the binding signal in the test with SPIC is 1.02 fold enrichment (6-mer frequency, TF over GST control); with ELF4, 1.04 fold enrichment (6-mer frequency, TF over GST control); with ERF, 1.11 fold enrichment (6-mer frequency, TF over GST control); with ETS2, 1.05 fold enrichment (6-mer frequency, TF over GST control); with SPDEF, 1 fold enrichment (6-mer frequency, TF over GST control); in the test with ELF5 it was 1.02 fold enrichment (6-mer frequency, TF over GST control). Further, the binding signal in the test with ETV6 was 1.07 fold enrichment (6-mer frequency, TF over GST control).
For the sequence AGTGCC, the binding signal in the test with FLI1 was 1.06 fold enrichment (6-mer frequency, TF over GST control); with ERG, 1.01 fold enrichment (6-mer frequency, TF over GST control); in the test with SPI1 it was 1.32 fold enrichment (6-mer frequency, TF over GST control); with SPIB, 1.01 fold enrichment (6-mer frequency, TF over GST control); with FEV it was 1.04 fold enrichment (6-mer frequency, TF over GST control); in the test with ETV5 it was 1.03 fold enrichment (6-mer frequency, TF over GST control). Also, the binding signal is 1.19 fold enrichment (6-mer frequency, TF over GST control) in the test with SPIC; 1.01 fold enrichment (6-mer frequency, TF over GST control) with ELF4; 1.04 fold enrichment (6-mer frequency, TF over GST control) with ETV1; 1.07 fold enrichment (6-mer frequency, TF over GST control) in the test with ETV3L; 1.05 fold enrichment (6-mer frequency, TF over GST control) with ETV3; 1.16 fold enrichment (6-mer frequency, TF over GST control) with ETV6.
